Molecules are shown by their SMILES.

Assay [1] deals with Vero E6 infected with SARS-CoV-2. Put plainly: morphology score (similarity to uninfected cells); higher = more like uninfected cells. Conditions: 24 h.
Assay [2] has the same test system. The assay is described as follows: SARS-CoV-2 infection rate relative to infected DMSO; higher = more infection, active = 60 or less. Conditions: 24 h.

`Oc1cc(O)c2c(c1)O[C@H](c1ccc(O)c(O)c1)[C@H](O)[C@H]2c1c(O)cc(O)c2c1O[C@H](c1ccc(O)c(O)c1)[C@H](O)C2` [procyanidin-B-2] (10 µM) came in with a morphology score in assay [1] of 0.114. Besides, the SARS-CoV-2 infection rate in assay [2] was 106% (inactive).
In the same order, the values of `CC[C@@H](c1ccc(F)c(F)c1)n1c(C(=O)OC)c(-c2ccno2)[nH]c1=S` (10 µM) are -0.0397 and 93.5% (inactive).
In the same order, the values of `C[N+](C)(C)CCOC(N)=O` [carbachol] (10 µM) are -0.148 and 101% (inactive).
`C[C@]12CCC(=O)C(O)=C1CC[C@@H]1[C@@H]2CC[C@]2(C)C(=O)CC[C@@H]12` [formestane] (10 µM) displayed a morphology score in assay [1] of -0.134. In addition, the SARS-CoV-2 infection rate in assay [2] is 115% (inactive).
For the molecule `C#C[C@]1(O)CC[C@H]2[C@@H]3CCC4=CC(=NO)CC[C@@H]4[C@H]3CC[C@@]21CC` (mixture of isomers) [norelgestromin] (10 µM), the morphology score in assay [1] is -0.0918. For the same molecule, the SARS-CoV-2 infection rate in assay [2] is 108% (inactive).

(Values after the supplement of paper PMC13380429.)
